Inconclusive results are not listed. Where a call stands in place of a potency, no number is given. The source made the active and inactive calls. Calls come from the whole dose curve; as a rule, active = well fitted inhibition curve with a large enough effect; inconclusive = small, poorly fitted or top-dose-only effect; inactive = flat fitted curve, though single readings scatter.
Potency is the fitted concentration of half-maximal effect.

Sequence of Luciferin 4-monooxygenase (Photinus pyralis) (P08659 whole entry, looked up): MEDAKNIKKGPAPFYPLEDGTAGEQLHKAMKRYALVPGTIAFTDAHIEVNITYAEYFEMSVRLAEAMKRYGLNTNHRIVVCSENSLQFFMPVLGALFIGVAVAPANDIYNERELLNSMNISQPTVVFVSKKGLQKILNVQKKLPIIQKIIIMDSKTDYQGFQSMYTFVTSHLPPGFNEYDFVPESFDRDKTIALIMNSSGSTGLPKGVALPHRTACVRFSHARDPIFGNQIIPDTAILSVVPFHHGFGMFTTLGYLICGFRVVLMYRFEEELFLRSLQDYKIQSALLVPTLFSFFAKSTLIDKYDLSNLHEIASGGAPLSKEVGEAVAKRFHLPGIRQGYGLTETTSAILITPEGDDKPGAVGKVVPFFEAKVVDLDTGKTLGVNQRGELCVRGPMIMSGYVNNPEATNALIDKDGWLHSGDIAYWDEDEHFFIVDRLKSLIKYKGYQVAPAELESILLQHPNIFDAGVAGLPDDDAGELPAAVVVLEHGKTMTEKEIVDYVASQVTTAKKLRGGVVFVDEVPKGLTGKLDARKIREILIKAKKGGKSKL

The experiment addresses Luciferin 4-monooxygenase (Photinus pyralis) (UniProt P08659). Briefly: qHTS Assay for Inhibitors of Firefly Luciferase from the GSK Published Protein Kinase Inhibitor Set. To be noted: purified firefly luciferase, luminescence inhibition; series mostly up to 57.5 µM. From the text:
FLuc (firefly luciferase) is the prototypical bioluminescent reporter gene from Photinus pyralis.[1] The enzyme catalyzes the oxidation luciferin via luciferin-AMP to produce light. FLuc is used in cell-based reporter gene-based assays for screening small molecule chemical libraries. However, small molecule luciferase inhibitors present in most large chemical libraries are often enriched in the output of high throughput screens using this reporter sometimes complicating interpretation and candidate selection.
RLuc is a bioluminescent reporter gene luciferase from Renilla reniformis, also known as the sea pansy. RLuc uses the luciferin substrate coelenterazine. RLuc is often used in combination with the nonhomologous luciferase FLuc (firefly luciferease) as a trasfection or pathway normalization control. Recently, non-homologous reporters have been described for high throughput screening 'coincidence' reporter gene strategies.
1. Fan F, Wood KV (2007) Bioluminescent assays for high-throughput screening. Assay Drug Dev Technol 5: 127-136.
2. Thorne N, Inglese J, Auld DS (2010) Illuminating insights into firefly luciferase and other bioluminescent reporters used in chemical biology. Chem Biol 17: 646-657.
3. […] Chem Biol 19: 1060-1072.
4. Michelini E, Cevenini L, Mezzanotte L, Coppa A, Roda A (2010) Cell-based assays: fuelling drug discovery. Anal Bioanal Chem 398: 227-238.
5. Cheng KC, Inglese J (2012) A coincidence reporter-gene system for high-throughput screening. Nat Methods 9: 937.
Biochemical firefly luciferase enzyme assay
NCGC Assay Protocol Summary:
Reagents: 50mM Tris acetate, pH 7.5; 10mM Mg acetate; 10uM D-luciferin (Sigma #L9504); 10uM ATP; 0.01% Tween-20; 0.05% BSA; 10nM P. pyralis luciferase (Sigma #L9506)
Control compounds used were two known firefly luciferase inhibitors (compounds (2) and (5) in Auld et al., 2010), and DMSO.
Three microliters containing firefly luciferase substrates in buffer (final concentrations: 50mM Tris acetate, pH 7.5, 10mM Mg acetate, 0.01% Tween-20, 0.05% BSA, 10uM D-luciferin, and 10uM ATP) are dispensed into each well of a Greiner white, solid-bottom 1536-well format plate using a flying reagent dispenser (FRD). These assay plates were then treated with 23nL of compound or DMSO using a Kalypsys pin tool, which allows for delivery of a 7-point interplate titration of each compound to the assay plates (quantitative HTS), with final compound concentrations ranging from approximately 60uM to 300pM. One microliter of firefly luciferase in 50mM Tris-acetate buffer was then delivered by FRD to each well for a final enzyme concentration of 10nM. Luciferase activity was then measured using an Envision plate reader (PerkinElmer), with an average incubation time of 5 min.
In general terms: In qHTS, concentration-response curves come from the screen itself.
Take `O=C1NC(=O)C(c2ccc(Cl)cc2)=C1Nc1ccc(Cl)c(C(=O)O)c1`: the Potency entry is “inactive”. On to `CCNC(=O)OC1CNC(C#Cc2cc3ncnc(Nc4ccc(OCc5cccc(F)c5)c(Cl)c4)c3s2)C1` (stereo not given), for which the Potency entry is “inactive”. Take `CNC(=O)c1cncc(C=Cc2ccccc2C)c1`: the Potency result was “inactive”. For `Nc1nccc(-c2c(-c3ccc(F)cc3)ncn2C2CCNCC2)n1`, the Potency entry is “inactive”.

`CCc1nn2ncccc2c1-c1ccnc(NC2CC2)n1`: the Potency entry is “inactive”. Next, `Nc1nonc1-c1nc2cnccc2n1C1CCCCC1`: “inactive”. With `O=C1Nc2ccc(C(=O)c3ccco3)cc2/C1=C/c1cc(Cl)c(O)c(Cl)c1` the figure was 18.3 µM (active). Consider `CS(=O)(=O)CCN(CC#N)Cc1ccc(-c2ccc3ncnc(Nc4ccc(OCc5cccc(F)c5)c(Cl)c4)c3c2)o1`, for which the Potency entry is “inactive”. Next, `NCc1ccc(-c2nc(-c3ccc(Cl)c(O)c3)c(-c3ccncc3)[nH]2)cc1`: “inactive”; `NS(=O)(=O)c1cccc(-c2cc3ccncc3cc2OCc2ccccc2)c1`: “inactive”; `COc1ccc(Nc2ncc(-c3ccccc3)o2)cc1OC`: 5.8 µM (active). With `COc1cc2ncn(-c3cc(OC(C)c4ccccc4Cl)c(C(N)=O)s3)c2cc1OC` (stereo not given) the entry was “inactive”; with `Cc1cccc2c(N=Nc3ccc(S(N)(=O)=O)cc3)c(O)[nH]c12`, “inactive”.

`CCn1c(-c2nonc2N)nc2cnc(Oc3cccc(NC(=O)c4ccc(OCCN5CCOCC5)cc4)c3)cc21`: the Potency result was “inactive”. Next, `NC(=O)c1sc(-n2cnc3ccccc32)cc1OCc1ccccc1Br`: “inactive”; `NC(=O)c1cccc(Nc2nccc(Nc3cccc(F)c3)n2)c1`: 0.73 µM (active). With `COC(=O)c1ccc2c(c1)/C(=C/c1cc(Br)c(O)c(Br)c1)C(=O)N2` the figure was 20.6 µM (active). With `COc1ccc(C2=C(N3CCc4ccccc43)C(=O)NC2=O)cc1` the entry was “inactive”. Turning to `CN(C)c1cc2c(Nc3ccc4c(cnn4Cc4ccccc4)c3)ncnc2cn1`, the Potency result was “inactive”. Turning to `O=C(Nc1n[nH]c2cc(-c3ccccc3)ccc12)C1CC1`, the Potency was 18.3 µM (active). Next, `Cc1cc(O)cc(C)c1C=Cc1cncc(C(=O)N(C)C)c1`: “inactive”; `CCn1c(-c2nonc2N)nc2c(C#CC(C)(C)O)nc(OC(CN)c3ccccc3)cc21` (stereo not given): “inactive”; `CS(=O)(=O)CCNCc1cc(-c2cc3c(Nc4ccc(OCc5cccc(F)c5)c(Cl)c4)ncnc3s2)cs1`: “inactive”. Next, `CCn1cc(-c2ccnc3[nH]ccc23)c(-c2cccc(NC(=O)Nc3ccc(OCc4ccccc4)cc3)c2)n1`: “inactive”; `COc1cccc(COc2cc(-n3cnc4ccccc43)sc2C(N)=O)c1`: “inactive”.

As for `O=C1Nc2ccc(I)cc2C1=Cc1cc(Br)c(O)c(Br)c1`, the Potency entry is “inactive”.

Regarding `Fc1ccc(-c2ncn(C3CCNCC3)c2-c2ccnc(Oc3cccc(C(F)(F)F)c3)n2)cc1`, the Potency entry is “inactive”.

As for `COC(=O)Nc1nc2ccc(S(=O)(=O)c3ccc(NC(=O)Nc4cc(C(F)(F)F)ccc4F)cc3)cc2[nH]1`, the Potency result is “inactive”.

Take `COc1ccc2c(-c3ccnc(Nc4cccc(OC(F)(F)F)c4)n3)cnn2n1`: the Potency result is “inactive”. Next, `CNC(=O)c1cncc(C=Cc2c(Cl)cccc2Cl)c1`: 16.3 µM (active); `COc1cc(Nc2ncc3c(C)nc(-c4cccc(Oc5ccccc5)c4)n3n2)cc(OC)c1OC`: “inactive”. With `CCn1c(-c2nonc2N)nc2c(C#CC(C)(C)O)ncc(OCC3CCNCC3)c21` the entry was “inactive”; with `NS(=O)(=O)c1ccc(N=Nc2c(O)[nH]c3ccc(C(=O)NCCc4cnc[nH]4)cc23)cc1`, “inactive”. With `O=C1NC(=O)C(c2ccccc2Cl)=C1Nc1cccc(O)c1` the entry was “inactive”. For `c1ccc(-c2[nH]ncc2-c2ccnc(-c3ccc(OCCn4ccnc4)cc3)c2)nc1`, the Potency result was “inactive”. Next, `CS(=O)(=O)CCNCc1nc(-c2ccc3ncnc(Nc4ccc(F)c(Cl)c4)c3c2)cs1`: “inactive”; `Cc1ccc2c(-c3ccnc(Nc4ccc5c(c4)OCCO5)n3)c(-c3ccc(C(F)(F)F)cc3)nn2n1`: “inactive”; `CC(C)COC(=O)c1ccc2[nH]c(O)c(C=Nc3ccc(S(N)(=O)=O)cc3)c2c1`: “inactive”. With `Fc1cccc(COc2ccc(Nc3ncncc3C#Cc3ccccc3)cc2Cl)c1` the entry was “inactive”. With `COc1cc(Nc2ncc(-c3ccccc3)o2)cc(OC)c1`, the Potency was 6.51 µM (active).

Source of the values: PubChem BioAssay AID652016 (National Center for Advancing Translational Sciences (NCATS), 2013).
